Inconclusive results are not listed. Active and inactive are the calls of the source. Calls come from the whole dose curve; as a rule, active = well fitted inhibition curve with a large enough effect; inconclusive = small, poorly fitted or top-dose-only effect; inactive = flat fitted curve, though single readings scatter.

Consider 26 compounds from PubChem BioAssay (NCATS).

Common to all, as to assay: qHTS profiling for inhibitors of Plasmodium falciparum proliferation (AID 504749); note: nearly all actives have a fitted effect of over 60% in size
Holding throughout (settings): P. falciparum in erythrocytes, SYBR Green DNA, 72 h; series mostly up to 28.7 µM
For orientation: In qHTS, concentration-response curves come from the screen itself.

The test system of one assay is ATS189. An outline of the steps: (§1)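 Each compound contacts P. falciparum-infected red blood cells for 72 h at 37 C; lysis buffer (Tris, EDTA, saponin, Triton X, SYBR Green I) is added and fluorescence measured next morning; values normalized to controls.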
The test system of the next assay is ATS95. An outline of the steps:
as §1

For a further assay, the system named is C2A. In a few lines:
as §1

The next assay relates to CP185. An outline of the steps:
as §1

For the next assay, the system named is CP191. An outline of the steps:
as §1

A further assay has as its system CP192. In a few lines:
as §1

The subject of a further assay is CP194. In a few lines:
as §1

A further assay relates to CP201. An outline of the steps: as §1
A further assay deals with CP203. An outline of the steps:
as §1

For another assay, the system named is CP211. An outline of the steps:
as §1
Potency is the fitted concentration of half-maximal effect.

`C[C@H]1C(=O)O[C@@H]2CCN3CC=C(COC(=O)[C@](C)(O)[C@]1(C)O)[C@H]23`: the Potency entry with ATS189, in the assay with ATS95, in the assay on C2A, in the assay on CP185, in the assay on CP191 and with CP192 was “inactive” in each case. For the same compound, the Potency result in the assay with CP194, with CP201, in the assay on CP203 and with CP211 was “inactive” each time.
Take `OC(c1ccccc1)(c1ccccc1)C1CCNCC1`: the Potency entry in the assay on ATS189, in the assay with ATS95, with C2A, in the assay on CP185, with CP191 and with CP192 was “inactive” each time. The Potency result in the assay with CP194, with CP201, in the assay with CP203 and in the assay with CP211 was “inactive” throughout.
In the case of `CCC1(CC)C(=O)NC(=O)NC1=O`, the Potency result with ATS189, in the assay on ATS95, in the assay with C2A, in the assay with CP185, in the assay with CP191 and with CP192 was “inactive” throughout. Also, the Potency entry with CP194, with CP201, in the assay with CP203 and in the assay with CP211 was “inactive” throughout.
Take `Cc1ncc2n1-c1ccc(Cl)cc1C(c1ccccc1F)=NC2`: the Potency result in the assay on ATS189, with ATS95, with C2A, in the assay with CP185, in the assay with CP191 and in the assay on CP192 was “inactive” in each case. Besides, the Potency entry with CP194, in the assay with CP201, in the assay on CP203 and in the assay with CP211 was “inactive” throughout.
On to `NCc1cccnc1`, for which the Potency entry in the assay with ATS189, with ATS95, with C2A, in the assay with CP185, in the assay on CP191 and in the assay on CP192 was “inactive” each time. The Potency result with CP194, in the assay with CP201, in the assay on CP203 and with CP211 was “inactive” in each case.
For the compound `C[C@]12CC[C@H]3[C@@H](CC=C4C[C@@H](O)CC[C@@]43C)[C@@H]1CC[C@@H]2O`, the Potency result with ATS189, with ATS95, with C2A, in the assay on CP185, in the assay with CP191 and with CP192 was “inactive” in each case. The Potency entry in the assay with CP194, in the assay with CP201, with CP203 and in the assay with CP211 was “inactive” throughout.
`NC(=O)CN1CCCC1=O`: the Potency result in the assay with ATS189, with ATS95, with C2A, with CP185, in the assay on CP191 and in the assay on CP192 was “inactive” throughout. For the same compound, the Potency entry in the assay with CP194, with CP201, in the assay with CP203 and in the assay with CP211 was “inactive” each time.
For the compound `CN(C)C(=S)SSC(=S)N(C)C`, the Potency in the assay with ATS189 was 4.47 µM (active); in the assay on ATS95, 3.16 µM (active); in the assay on C2A it was 3.16 µM (active); in the assay with CP185, 2 µM (active); in the assay with CP191, 3.16 µM (active); in the assay with CP192 it was 3.79 µM (active). Further, the Potency is 3.38 µM (active) with CP194, 4.26 µM (active) in the assay on CP201, 4.78 µM (active) with CP203 and 2.69 µM (active) in the assay on CP211.
For the compound `CCS(=O)(=O)C(C)(C)S(=O)(=O)CC`, the Potency result with ATS189, in the assay with ATS95, with C2A, with CP185, with CP191 and in the assay on CP192 was “inactive” in each case. The Potency result in the assay with CP194, in the assay with CP201 and in the assay on CP203 was “inactive” throughout.
Consider `CNC(=O)NC(O)C(Cl)(Cl)Cl` (stereo not given), for which the Potency entry in the assay on ATS189, in the assay with ATS95, in the assay with C2A, with CP185, in the assay on CP191 and in the assay on CP192 was “inactive” in each case. The Potency result in the assay with CP194, with CP201, in the assay with CP203 and in the assay on CP211 was “inactive” each time.
Take `COc1ccc(CN2CCNCC2)c(OC)c1OC`: the Potency entry in the assay with ATS189, in the assay with ATS95, in the assay on C2A, in the assay with CP185, with CP191 and with CP192 was “inactive” in each case.
For the compound `Oc1c(Br)cc(Br)cc1Br`, the Potency result in the assay with ATS189, in the assay with ATS95, in the assay on C2A, in the assay with CP185, in the assay on CP191 and in the assay with CP192 was “inactive” throughout. Further, the Potency entry in the assay on CP194, in the assay on CP201, in the assay with CP203 and with CP211 was “inactive” each time.
As to `CCN(Cc1ccc(Cl)nc1)/C(=C/[N+](=O)[O-])NC`, the Potency entry with ATS189, in the assay on ATS95, with C2A, with CP185, in the assay with CP191 and in the assay on CP192 was “inactive” in each case. Further, the Potency entry with CP194, in the assay on CP201, in the assay on CP203 and in the assay with CP211 was “inactive” in each case.
As for `CC(C)(C)OC(=O)c1ncn2c1[C@@H]1CCCN1C(=O)c1c(Br)cccc1-2`, the Potency result with ATS189, in the assay with ATS95, in the assay with C2A, with CP185, in the assay on CP191 and in the assay with CP192 was “inactive” throughout. In addition, the Potency entry in the assay on CP194, in the assay on CP201, in the assay with CP203 and with CP211 was “inactive” in each case.
`O=c1n(Cl)c(=O)n(Cl)c(=O)n1Cl`: the Potency result with ATS189, in the assay with ATS95, in the assay on C2A, in the assay with CP185, in the assay on CP191 and in the assay on CP192 was “inactive” throughout. Also, the Potency result in the assay on CP194, in the assay with CP201, with CP203 and in the assay on CP211 was “inactive” each time.
`CCCCCCCCC(=O)NCc1ccc(O)c(OC)c1`: the Potency entry with ATS189, with ATS95, in the assay on C2A, with CP185, in the assay on CP191 and in the assay on CP192 was “inactive” throughout. For the same compound, the Potency entry in the assay on CP194, with CP201, in the assay on CP203 and in the assay on CP211 was “inactive” each time.
Take `c1cc2c(c(N3CCNCC3)c1)OCCO2`: the Potency result in the assay with ATS189, in the assay on ATS95, in the assay with C2A, in the assay on CP185, with CP191 and in the assay with CP192 was “inactive” each time. Besides, the Potency entry in the assay with CP194, in the assay on CP201, in the assay with CP203 and in the assay on CP211 was “inactive” in each case.
`CCC(=O)O[C@H]1CC[C@H]2[C@@H]3CCC4=CC(=O)CC[C@]4(C)[C@H]3CC[C@]12C`: the Potency entry in the assay on ATS189, in the assay with ATS95, in the assay on C2A, in the assay on CP185, in the assay with CP191 and in the assay with CP192 was “inactive” throughout. The Potency entry with CP194, in the assay on CP201, with CP203 and in the assay on CP211 was “inactive” throughout.
As for `c1ccc2nc(N3CCNCC3)ccc2c1`, the Potency result in the assay on ATS189, in the assay on ATS95, in the assay on C2A, in the assay with CP185, in the assay with CP191 and with CP192 was “inactive” in each case. The Potency entry with CP194, with CP201, in the assay with CP203 and in the assay on CP211 was “inactive” throughout.
Turning to `COP(=S)(OC)Oc1ccc(Sc2ccc(OP(=S)(OC)OC)cc2)cc1`, the Potency entry in the assay on ATS189, in the assay with ATS95, in the assay with C2A, in the assay on CP185, in the assay with CP191 and in the assay with CP192 was “inactive” in each case. Also, the Potency result in the assay on CP194, in the assay on CP201, in the assay on CP203 and with CP211 was “inactive” throughout.
For `C[N+](C)(C)CCOC(=O)C(O)(c1ccccc1)c1ccccc1`, the Potency entry with ATS189, in the assay on ATS95, in the assay on C2A, with CP185, with CP191 and with CP192 was “inactive” throughout. Further, the Potency result with CP194, with CP201, in the assay with CP203 and in the assay with CP211 was “inactive” in each case.
Consider `CCC1(c2ccccc2)CCC(=O)NC1=O` (stereo not given), for which the Potency result in the assay with ATS189, in the assay on ATS95, in the assay with C2A, in the assay with CP185, in the assay with CP191 and in the assay with CP192 was “inactive” each time. Besides, the Potency entry with CP194, in the assay with CP201, with CP203 and in the assay with CP211 was “inactive” in each case.
As to `CC(C)C(Br)C(=O)NC(N)=O` (stereo not given), the Potency entry with ATS189, in the assay on ATS95, in the assay on C2A, in the assay with CP185, in the assay with CP191 and in the assay with CP192 was “inactive” each time. The Potency result in the assay with CP194, in the assay on CP201, in the assay with CP203 and in the assay with CP211 was “inactive” throughout.
Regarding `CNC(=O)Oc1cccc2ccccc12`, the Potency entry in the assay on ATS189, with ATS95, in the assay on C2A, with CP185, in the assay with CP191 and with CP192 was “inactive” each time. Also, the Potency result in the assay on CP194, with CP201, in the assay with CP203 and with CP211 was “inactive” throughout.
With `C[C@]12C=CC(=O)C=C1CC[C@@H]1[C@@H]2CC[C@@]2(C)[C@H]1CC[C@]2(C)O`, the Potency entry in the assay with ATS189, in the assay on ATS95, with C2A, in the assay with CP185 and in the assay on CP191 was “inactive” in each case.
In the case of `C[N+]1(CCC(C(N)=O)(c2ccccc2)c2ccccc2)CCCCC1`, the Potency result in the assay on ATS189, with ATS95, in the assay with C2A, in the assay on CP185, in the assay with CP191 and with CP192 was “inactive” throughout. Further, the Potency entry with CP194, with CP201, in the assay with CP203 and with CP211 was “inactive” each time.
